About 14,000 (4.5%) of roughly 310,000 compounds showed an effect of 50% or more. Effects have a minus sign here. Shown is part of a subset that was picked to be rich in strong results.
biological target: human ether-à-go-go-related gene (hERG) potassium channel (human, UniProt Q12809); assay: primary screen, population patch clamp on CHO cells stably expressing hERG; higher = less effect of the substance
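Further: peak tail current of the secondary pulse compared with the same well before compound.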

human ether-à-go-go-related gene (hERG) potassium channel, sequence (Q12809 whole entry, looked up): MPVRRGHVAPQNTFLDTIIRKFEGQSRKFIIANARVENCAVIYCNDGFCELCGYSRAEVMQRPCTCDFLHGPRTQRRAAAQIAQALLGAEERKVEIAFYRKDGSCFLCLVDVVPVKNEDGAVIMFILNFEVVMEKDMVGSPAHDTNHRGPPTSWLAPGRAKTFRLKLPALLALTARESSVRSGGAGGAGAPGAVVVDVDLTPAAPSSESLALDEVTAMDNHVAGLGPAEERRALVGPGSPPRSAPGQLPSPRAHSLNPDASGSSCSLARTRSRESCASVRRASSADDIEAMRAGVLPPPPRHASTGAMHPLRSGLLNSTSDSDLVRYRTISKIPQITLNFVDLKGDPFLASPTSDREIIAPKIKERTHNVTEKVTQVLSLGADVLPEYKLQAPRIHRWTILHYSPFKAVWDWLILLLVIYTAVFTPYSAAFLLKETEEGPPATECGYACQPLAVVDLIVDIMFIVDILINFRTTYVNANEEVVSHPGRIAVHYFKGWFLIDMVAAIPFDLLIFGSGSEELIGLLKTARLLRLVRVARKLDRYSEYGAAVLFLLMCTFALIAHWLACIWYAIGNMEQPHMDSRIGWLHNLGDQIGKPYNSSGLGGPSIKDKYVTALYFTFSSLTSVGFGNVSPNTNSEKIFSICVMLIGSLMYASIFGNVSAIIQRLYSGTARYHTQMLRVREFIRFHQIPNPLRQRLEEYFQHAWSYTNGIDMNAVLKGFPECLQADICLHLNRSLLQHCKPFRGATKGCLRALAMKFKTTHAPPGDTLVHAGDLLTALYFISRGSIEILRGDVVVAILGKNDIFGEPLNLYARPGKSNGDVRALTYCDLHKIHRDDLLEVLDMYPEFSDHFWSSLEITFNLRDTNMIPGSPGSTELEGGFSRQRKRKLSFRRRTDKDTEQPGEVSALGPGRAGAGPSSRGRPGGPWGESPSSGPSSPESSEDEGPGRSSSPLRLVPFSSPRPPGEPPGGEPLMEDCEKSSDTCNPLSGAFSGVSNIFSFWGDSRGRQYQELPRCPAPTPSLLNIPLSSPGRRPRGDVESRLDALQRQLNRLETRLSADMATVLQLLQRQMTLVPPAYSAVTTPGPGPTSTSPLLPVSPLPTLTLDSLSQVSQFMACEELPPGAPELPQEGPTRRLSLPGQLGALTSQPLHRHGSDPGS

Row | SMILES | hERG current change (%, negative = inhibition) at 10uM [%]
1 | COc1ccc(C(c2nnnn2Cc2ccccc2)N2CCN(C(=O)c3ccco3)CC2)cc1 (centres unmarked) | -60.6
2 | Cc1ccc(NC(=O)c2cccc3c2-c2ccccc2C3=O)cc1C | -9.58
3 | Cc1cccc(OCC(O)Cn2ccnc2C)c1 (centres unmarked) | -9.12
4 | CCC(CC)NC(=O)c1nn(Cc2ccccc2)c(=O)c2ccccc12 | 10.9
5 | CCN(CCNCC(O)COCc1ccc(Cl)cc1)c1cccc(C)c1.O=C(O)C(=O)O (centres unmarked) | -18.2
6 | Cc1cccc(CSc2ccc3nnc(-c4cccs4)n3n2)c1 | 17.9
7 | CCOc1cc(C(=O)NN2CCOCC2)cc(OCC)c1OCC | 35.2
8 | NC(=O)C1CCCN(C(=O)c2ccc(Cl)cc2)C1 (centres unmarked) | 6.59
9 | CC(C)CCNS(=O)(=O)c1cc2c3c(c1)CCN3C(=O)CC2 | 2.2
10 | C[n+]1c2n(c3ccccc31)N=C(c1ccccc1)CS2.[Br-] | -47.3
11 | CCN(CC(=O)Nc1c(F)cccc1F)C(=O)c1ccc(N2C(=O)c3ccccc3C2=O)cc1 | 1.38
12 | COc1cccc(CNC(=O)CCNC(=O)c2ccc(Br)o2)c1 | 11.2
13 | CSc1ccccc1OCc1cc(C(=O)N2CCN(C3CCCC3)C(=O)C2)no1 | -34.8
14 | O=C(CC1(c2ccc(Cl)cc2)C2CC3CC(C2)CC1C3)NCCO (centres unmarked) | -7.17
15 | COc1ccc([C@H]2CC(=O)C=C(c3cccc(OCc4ccccc4)c3)C2)cc1 | 10.8
16 | COC(=O)c1cc(COC(=O)c2nc3nccc(C)n3n2)oc1C | 15.7
17 | CCOC(=O)/C=C1\SCC(=O)N1CC(=O)NC(c1ccccc1)c1ccccc1 | -52.2
18 | O=C(c1ccc(OC2CCN(Cc3ccccc3O)CC2)cc1)N1CCCCC1 | 3.29
19 | CC(C)(C)[C@H]1C=C(C(=O)N2CCN(Cc3ccccc3)CC2)O[C@@H](OCc2ccc(CO)cc2)C1 | -38.9
20 | CC1(c2ccc3c(c2)OCCCO3)NC(=O)N(CC(=O)NCCc2ccccc2)C1=O (centres unmarked) | -7.38
21 | COc1ccc(CCC(=O)N2CCN(C(=O)c3ccccc3)CC2)cc1 | 5.76

Row | SMILES | hERG current change (%, negative = inhibition) at 10uM [%]
22 | O=C(c1ccc(F)cc1)C1CCN(C(=S)Nc2ccccc2Cl)CC1 | 0.35
23 | Cc1ccc(C)c(CSc2ccc3nnc(-c4ccccn4)n3n2)c1 | -76.5
24 | O=C(CN1C2CCCC1CC(NC(=O)c1ccccc1)C2)Nc1ccccc1C(F)(F)F (centres unmarked) | 6.14
25 | CC(C)CNc1ncnc2c1sc1nc(N3CCOCC3)c3c(c12)CC(C)(C)OC3 | -4.77
26 | Cc1ccccc1NC(=O)Cn1c(=O)sc2ccccc21 | -0.661
27 | CN(CC(=O)Nc1ccccc1C(F)(F)F)C(=O)COc1ncnc2ccccc12 | 1.42
28 | COc1ccccc1CC(=O)N1CCN(c2ccc([N+](=O)[O-])cc2)CC1 | -52
29 | O=C(O)C1CCCCC1C(=O)NCCc1ccncc1 (centres unmarked) | 1.96
30 | CC(C)C(=O)Nc1ccc(N2CCN(C)CC2)c(F)c1 | 14.2
31 | C#CCn1cnc2c(cnn2-c2ccc(C)c(C)c2)c1=O | 3.21
32 | CC(=O)N1CCN(C(=O)c2cc(=O)c3ccccc3o2)CC1 | 26.2
33 | O=C(CN1CCN(c2ccccc2O)CC1)Nc1ccc([N+](=O)[O-])cc1Br | -6.3
34 | CN1CCN(c2nc3c(c(=O)n(C)c(=O)n3C)n2Cc2ccc(Cl)cc2)CC1 | -39.5
35 | O=C(COc1ccccc1[N+](=O)[O-])Nc1ccccc1N1CCCC1 | -29.1
36 | CN1CCN(c2ccc([N+](=O)[O-])cc2C(=O)Nc2ccccc2)CC1 | -71.1
37 | O=C(NC1CCCC1)C1CC(=O)N(CCc2ccccc2)C1 (centres unmarked) | 9.66
38 | CCOC(=O)c1c(-c2ccccc2Cl)csc1NC(=O)CSc1nc(C)cc(=O)[nH]1 | 4.37
39 | O=c1c2cc(N3CCOCC3)ccc2[nH]c(=S)n1Cc1ccco1 | -25.1
40 | Br.CCn1c2c(c(=N)c3ccccc31)CCC2 | 5.12
41 | Cc1ccc(S(=O)(=O)N2CCOC2CNC(=O)C(=O)NCc2ccccc2)cc1 (centres unmarked) | -10.3
42 | COc1ccc(N2CCN(C(CNS(=O)(=O)c3cc(F)ccc3F)c3cccnc3)CC2)cc1 (centres unmarked) | -69

Row | SMILES | hERG current change (%, negative = inhibition) at 10uM [%]
43 | COc1ccc(CCN(Cc2cc3cc(C)ccc3[nH]c2=O)C(C)=O)cc1OC | -6.87
44 | OC(COC(c1ccccc1)c1ccccc1)CN1CCc2ccccc2C1 (centres unmarked) | -76.9
45 | Brc1cccc(OCCCCN2CCCCC2)c1.O=C(O)C(=O)O | -68.9
46 | Cc1cc(C)n(C(=O)CCC2COc3ccccc3O2)n1 (centres unmarked) | -76.6
47 | CC(C)(C)c1ccc(OCC(=O)N(Cc2cccs2)C2CCS(=O)(=O)C2)cc1 (centres unmarked) | -54.2
48 | Cn1c(=O)cc(OCCCC(=O)Nc2cccnc2)c2ccccc21 | 0.169
49 | Cc1cccc(NC(=O)c2cc([N+](=O)[O-])ccc2N2CCN(C)CC2)c1 | -61.9
50 | COc1ccc(CNC(=O)CN(C(=O)c2csnn2)c2cccc3c2CCCC3)cc1 | -14.9
51 | COc1ccccc1NC(=O)CN1CCN(c2ccccc2F)CC1 | -18.4
52 | CCOc1ccc(S(=O)(=O)N2CCN(C(=O)c3ccc(-n4cncn4)c([N+](=O)[O-])c3)CC2)cc1 | -71.5
53 | CCN1CCN(C(=O)c2ccc(Cl)c(S(=O)(=O)N3CCCCCC3)c2)CC1.Cl | -60.9
54 | Cc1cc(S(=O)(=O)NCc2ccco2)c(C)cc1Cl | 14.1
55 | Cc1cc(C(=O)CN2C(=O)NC3(CCCc4ccccc43)C2=O)c(C)n1C (centres unmarked) | -13.5
56 | CSc1cccc(N2CC(C(=O)NCCC3=CCCCC3)CC2=O)c1 (centres unmarked) | 14.1
57 | CCOC(=O)c1c(NC(=O)CCS(=O)(=O)c2ccccc2)sc2c1CCN(C(C)C)C2.Cl | -72.4
58 | Cc1ccc(CN(CC(=O)NCc2ccc3c(c2)OCO3)C(=O)c2csnn2)cc1 | -50.5
59 | Cc1ccc(Cc2c(C)nc3nc(SCC(=O)NCCCN4CCCCC4)nn3c2C)cc1 | -42.7
60 | CNC(=S)N/N=C/C1=CCC2CC1C2(C)C (centres unmarked) | -3.84
61 | COc1ccc(CCNC(=O)c2nnn(CC(=O)Nc3ccccc3C)c2N)cc1OC | 16.3
62 | CC(C)S(=O)(=O)c1cnc(N2CCOCC2)nc1N | 11.4
63 | O=C(NCC(c1cccnc1)N1CCN(c2ccccc2)CC1)c1ccc2c(c1)OCO2 (centres unmarked) | -26.5

Row | SMILES | hERG current change (%, negative = inhibition) at 10uM [%]
64 | CCn1c(=O)cc(OCC(=O)Nc2ccccc2N2CCN(C)CC2)c2ccccc21 | -58.3
65 | Cc1cc(C)nc(NC(N)=NCCc2c[nH]c3ccccc23)n1 | 11.6
66 | Cc1ccc(Cl)cc1NC(=O)COC(=O)C1CC1 | -5.31
67 | O=C(NCCCN1CCOCC1)c1ccccc1N1C(=O)[C@@H]2Cc3c([nH]c4ccccc34)C(c3ccc(F)cc3)N2C1=O (some centres unmarked) | -68
68 | COc1cc(C(=O)NCCc2cn3ccc(C)cc3n2)cc(OC)c1OC | -27
69 | COc1nnc(-c2ccc(C)c(S(=O)(=O)NCCO)c2)c2ccccc12 | -14.6
70 | C#Cc1ccc(C(=O)NCc2ccc(N3CCCC3=O)cc2)cc1 | 20.2
71 | C[C@]12CC[C@H]3[C@@H](CC[C@]4(O)C[C@@H](O)CC[C@]34C=O)[C@@]1(O)CC[C@@H]2C1=CC(=O)OC1 | 14
72 | CC(C(=O)N1CCN(Cc2ccccc2)CC1)c1ccc([N+](=O)[O-])cc1 (centres unmarked) | -43.7
73 | Cc1ccc(-n2c(=O)c3sccc3n(CC(=O)NC3CCCCC3)c2=O)cc1 | 9.86
74 | Cc1ccc(NC(=O)c2ccc(NCCN)c([N+](=O)[O-])c2)cc1Cl | -14.3
75 | CCOc1cc(N2CCOCC2)c(OCC)cc1NC(=O)COC(=O)c1cc(C)cc(C)c1 | -3.29
76 | Cn1c(=O)[nH]c(=O)c2c1nc(Br)n2CC(O)COc1ccc(Cl)cc1 (centres unmarked) | -63.6
77 | COc1ccc2oc(=O)cc(CN3CCN(Cc4ccc(OC)c(OC)c4OC)CC3)c2c1 | -39.7
78 | CC(Sc1nc(N)cc(=O)[nH]1)C(=O)Nc1sc2c(c1C#N)CCCC2 (centres unmarked) | 1.55
79 | O=C1CSC(c2ccncc2)N1Cc1ccc(F)cc1 (centres unmarked) | 1.53
80 | O=C(C1=C[C@@H](c2coc3ccccc3c2=O)C[C@@H](OCCCCO)O1)N1CCN(Cc2ccc3c(c2)OCO3)CC1 | -49.7
81 | Cc1onc(-c2c(F)cccc2Cl)c1C(=O)Nc1cccc2nsnc12 | -20.6
82 | O=C(C1CC1)N1CCc2cc(Br)cc(S(=O)(=O)N3CCCCCC3)c21 | -16.5
83 | O=C(C1=C[C@H](c2coc3ccccc3c2=O)C[C@H](OCc2ccc(CO)cc2)O1)N1CCOCC1 | -49.7
